MCF10A rerep – DNA re-replication induction in MCF 10a cells. MCF 10A DNA re-replication, Hoechst nuclear intensity, 48 h. Potency, µM (top dose mostly 46.1 µM), for the others: at the highest dose activity, positive = re-replication, hits mostly activators. 350,000 compounds, 2.9% hits. AID 624296; further: % of control where 0% means no effect; nearly all actives have a fitted effect of over 50% in size
SW480 rerep – induces DNA re-replication in SW480 colon adenocarcinoma cells; SW480 DNA re-replication, Hoechst DNA content imaging, 48 h; Potency, µM (highest dose often 46.1 µM), inactives show top-dose re-replication activation, usual class: activators; 340,000 compounds, 1.8% hits; AID 624297; further: % of control where 0% means no effect; nearly all actives have a fitted effect of over 55% in size
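250 cells/well; 23 nL cpd via pin tool; 48 hr, 37 C, 5% CO2; Hoechst 40 min; imager read of total nuclear intensity, ex 405/em 500-530 nm.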
KB-V1 MDR tox – kills drug-selected multidrug resistant KB-V1 cells; KB-V1 MDR cells viability, CellTiter-Glo, 72 h; Potency, µM (series often up to 46.1 µM), actives largely listed as cytotoxic; 400,000 compounds, 3.4% hits; further: on the % scale 0 is the no-effect control and ±100 the full control effect; nearly all actives have a fitted effect of over 60% in size
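Potencies derive from concentration-effect curves fitted to normalized luminescence (CellTiter-Glo) of KB-V1 cells treated for 72 h at 37 degrees C in phenol-red-free DMEM containing 10% FBS.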
HT1080 IDH1KD tx – HT-1080 IDH1 knockdown cell toxicity (counter line); HT-1080 IDH1 knockdown viability, ATP luminescence, 48 h; Potency, µM (highest dose often 46.1 µM), without a hit: at the top dose activity, negative = toxicity, most hits filed as cytotoxic; 360,000 compounds, 2% hits; AID 686971;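 further: 0% = DMSO wells and -100% = cell-free medium wells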
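HT-1080-IDH1KD cells (IDH1 knocked down), 750/well in RPMI with 5% FBS, treated with compound 48 h at 37 degrees C. Viability by CellTiter-Glo luminescence, normalised to DMSO and no-cell wells; concentration-response curves classed.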
HT1080-NT tox – kills 2HG-producing HT-1080-NT fibrosarcoma cells. Potency, µM (titrated, usually from 46.1 µM), for the others: at the top dose activity, negative = less viability, hits mostly cytotoxic. AID 686970. HT-1080-NT fibrosarcoma viability, CellTiter-Glo ATP luminescence, 48 h. 360,000 compounds, 1.6% hits;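 further: NT is the 2HG producing partner of a matched IDH1 knockdown line; 0% = DMSO-treated cells and -100% = media-only wells without cells; nearly all actives have a fitted effect of over 55% in size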
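HT-1080-NT; 750 cells/well; 5% FBS RPMI; 48 h compound, 37 degrees C; CellTiter-Glo luminescence; curve fitting and curve-class assignment.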
KB-3-1 tox – kills parental KB-3-1 adenocarcinoma cells; KB-3-1 viability, CellTiter-Glo ATP luminescence, 72 h; Potency, µM (highest dose often 46.1 µM), usual class: cytotoxic; 400,000 compounds, 1.4% hits; AID 1347075; further: on the % scale 0 is the no-effect control and ±100 the full control effect; nearly all actives have a fitted effect of over 60% in size
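Here the drug-naive KB-3-1 line serves as comparator for MDR sub-line selectivity; cells received compound titrations, 72 h at 37 °C, then CellTiter-Glo readout.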
Starred values were filed as active, the others as inactive; i = inactive; ? = inconclusive; nt = not tested or not shown; ! = not active in a repeat; [ ] = another dose, or the depositor's remark. Hits are enriched below; roughly 7.9% of the tested compounds scored in any of these assays. The call rests on the fitted dose curve; in most records, active means well fitted curve in the direction sought with a large enough effect; inconclusive means small, poorly fitted or top-dose-only effect, or another doubt; inactive means no such curve, though single readings can be large; an effect the other way counts as inactive or inconclusive. Potency means the concentration at half of the fitted maximal effect.

SMILES	MCF10A rerep	SW480 rerep	KB-V1 MDR tox	HT1080 IDH1KD tx	HT1080-NT tox	KB-3-1 tox
COc1ccc(C(=O)NC(=S)NNC(=O)Cc2cccs2)cc1	325%[0.0737 µM]	-4%	i	-28%	?	?
COc1ccccc1NC(=O)Cn1nnc(C(=O)NCc2cccs2)c1N	1.2µM*	?	5.8µM*	2.1µM*	2.3µM*	2.1µM*!
Cc1ccc(C(=O)CSc2nc(C)cc(C)c2C(N)=O)cc1	154%	-27%	16µM*	?	?	i
O=C(O)c1ccc(-c2ccc(OS(=O)(=O)c3ccccc3F)cc2)cc1	1%	-3%	i	-2%	0%	i
O=C(COC(=O)C1CC1)Nc1ccc([N+](=O)[O-])cc1C(F)(F)F	-6%	-26%	i	1%	6%	i
N#Cc1cc2c(=O)n3ccccc3nc2n(Cc2ccco2)c1=NC(=O)c1ccco1	23µM*	19%	i	?	?	i
COc1ccc(-c2noc(CSc3nnc(Cc4ccccc4)n3-c3ccc(Cl)cc3)n2)cc1	?	19%	12µM*	?	?	i
CC(NC(=O)OCc1ccccc1)C(=O)NCC1CCCO1 (centres undefined)	-3%	-4%	i	5%	-1%	i
Cc1cc(C)c(OCC(=O)Nc2nc(-c3ccccn3)cs2)c(C)c1	-16%	21%	6.5µM*	?	-19%	?
CSCCC(NC(=O)c1ccccc1)C(=O)O (centres undefined)	?	-3%	?	1%	2%	i
CC(NC(=O)C(C)N1C(=O)c2ccccc2C1=O)c1ccccc1 (centres undefined)	0%	-9%	i	-3%	15%	i
CCCC1=C(C(=O)OCC)C(/C=C/c2ccccc2)n2ncnc2N1 (centres undefined)	?	?	?	11µM*	22µM*	8.9µM*
Oc1cccnc1Sc1cccc(C(F)(F)F)c1	6%	0%	i	-13%	-3%	i
COc1ccc(/C=C2\SC(=O)N(CC(=O)Nc3cccnc3)C2=O)cc1OC	12%	?	i	-9%	-11%	i
COc1ccc(C(Nc2cc(C)ccn2)c2ccc3ccc(C)nc3c2O)cc1 (centres undefined)	0%	?	i	-8%	-20%	i
Cc1ccc2c(=O)n3c(nc2c1)C(Cc1ccc(O)cc1)NC(=O)c1cc2ccccc2cc1-3 (centres undefined)	nt	nt	?	6.5µM*	5.2µM*	16µM*
CC(C)(C)C(=O)NC(=S)NNC(=O)c1ccc(-c2ccccc2)cc1	?	?	9.2µM*	7.3µM*	8.2µM*	?
COc1cc(/C=C2\NC(=O)NC2=O)cc(Br)c1OC	-15%	0%	5.8µM*	3%	0%	?
COC(=O)[C@@H]1C[C@]2(OC(=O)c3ccccc3)C=CC(=O)C[C@@H]2N1C(=O)OCc1ccccc1	16µM*	21µM*	i	?	?	?
OC(CNCCC(c1ccccc1)c1ccccc1)COc1ccccc1 (centres undefined)	?	1%	?	23µM*	?	i
Cc1cc(NC(=O)CSc2nc3ccccc3c(=O)n2Cc2ccc(F)cc2)no1	?	13%	i	-21%	-26%	i
C=CCn1c(SCC(=O)Nc2ccc3c(c2)OCO3)nnc1-c1ccccc1OC	-1%	-1%	i	-26%	-20%	i
COc1ccc(-c2cc(NC=O)c3ncc(-c4cccc(C(C)=O)c4)n3c2)cc1	nt	nt	i	?	-28%	i
COc1ccc(C2=NN(C)C(=NCc3ccccc3)SC2)cc1	27%	4%	23µM*	0%	-11%	?
Clc1ccccc1C(c1ccccc1)(c1ccccc1)n1ccnc1	14µM*	2%	15µM*	?	?	i
CCn1c2ccccc2c2cc(CNCCCN3CCOCC3)ccc21	18%	?	i	21µM*	?	i
CC(C)OCCCNC(=O)c1cc2c(=O)n(C)c3ccccc3c2n1C	1%	-2%	?	3%	0%	i
